Measurements reported in PubChem BioAssay (EPA / NIEHS).
Values joined by “and” are separate entries in the source; they are usually repeats but may differ in a detail not shown here. Equal values may be shown once. More than one record can exist for a structure, and the calls need not agree. Active and inactive are the calls of the source. Rule for the calls: active = hit-call score of the fitted dose curve at least 0.9, where 1 is the maximum; inactive = score below 0.9.

Experiments:
[1] = read-out: Urokinase-type plasminogen activator receptor (uPAR), PLAUR (gene 5329); experiment: BSK_4H_uPAR: BioMAP Diversity Plus: 4H Assay for Urokinase-type plasminogen activator receptor (uPAR) Biomarker Activity (AID 2283030); settings: primary human endothelial cells (HUVEC); actives raise or lower the signal
Procedure, shortened: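 Chemicals are dosed onto human vascular endothelial primary cells (umbilical vein). After 24 h, uPAR is read by ELISA. Gain or loss of signal is fitted relative to DMSO.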

[2] = read-out: Vascular endothelial growth factor receptor 2 (Homo sapiens) (UniProt P35968); experiment: BSK_4H_VEGFRII: BioMAP Diversity Plus: 4H Assay for Vascular endothelial growth factor receptor 2 (VEGFR2) Biomarker Activity (AID 2283031); settings: primary human endothelial cells (HUVEC); actives raise or lower the signal;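 for AC50: cell-surface VEGFR2 protein level quantified by ELISA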
Procedure, shortened: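 VEGFRII levels on human vascular endothelial primary cells were determined by ELISA at 24 hours post-dosing, with gain- or loss-of-signal fitted against DMSO controls.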

[3] = read-out: Human Leukocyte Antigen - DR isotype (HLADR), HLA-DRA (gene 3122); experiment: BSK_BE3C_HLADR: BioMAP Diversity Plus: BE3C Assay for Human Leukocyte Antigen - DR isotype (HLADR) Biomarker Activity (AID 2283032); settings: primary human bronchial epithelial cells; actives raise or lower the signal
Procedure, shortened: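 BioMAP BE3C format: human bronchial epithelium, 24 h compound treatment, ELISA detection of HLA-DR, with bidirectional analysis relative to DMSO.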

[4] = read-out: Vascular cell adhesion molecule 1 (VCAM1), VCAM1 (gene 7412); experiment: BSK_4H_VCAM1: BioMAP Diversity Plus: 4H Assay for Vascular cell adhesion molecule 1 (VCAM1) Biomarker Activity (AID 2283033); settings: primary human endothelial cells (HUVEC); actives raise or lower the signal
Procedure, shortened: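 In this human endothelial (HUVEC) system, biomarker ELISA was run 24 h after compound addition, and total protein in parallel wells was assessed by SRB at 560 nm; DMSO served as negative control.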

[5] = read-out: Interferon-gamma inducible Protein 10 (IP10), CXCL10 (gene 3627); experiment: BSK_BE3C_IP10: BioMAP Diversity Plus: BE3C Assay for Interferon-gamma inducible Protein 10 (IP10) Biomarker Activity (AID 2283034); settings: primary human bronchial epithelial cells; actives raise or lower the signal
Procedure, shortened: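 BE3C cells (human bronchial epithelial, primary); 24 h exposure; ELISA for IP-10; DMSO-referenced bidirectional fit.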

[6] = read-out: Monokine induced gamma interferon (MIG), CXCL9 (gene 4283); experiment: BSK_BE3C_MIG: BioMAP Diversity Plus: BE3C Assay for Monokine induced gamma interferon (MIG) Biomarker Activity (AID 2283035); settings: primary human bronchial epithelial cells; actives raise or lower the signal
Procedure, shortened: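 hu bronchial epithelial 1° cells, 24 h cpd; MIG by ELISA; bidirectional fit, DMSO = baseline.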

[7] = read-out: Transforming growth factor beta 1 (TGFb1), TGFB1 (gene 7040); experiment: BSK_BE3C_TGFb1: BioMAP Diversity Plus: BE3C Assay for Transforming growth factor beta 1 (TGFb1) Biomarker Activity (AID 2283036); settings: primary human bronchial epithelial cells; actives raise or lower the signal
Procedure, shortened: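 TGF-b1 measured via ELISA, 24 h after chemical dosing of human bronchial epithelial cells (BE3C). Overt cytotoxicity assessed in parallel by SRB (0.1%, TCA-fixed, 560 nm); analysis bidirectional relative to DMSO.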

[8] = read-out: Plasminogen activator inhibitor-1 (PAI1), SERPINE1 (gene 5054); experiment: BSK_BE3C_PAI1: BioMAP Diversity Plus: BE3C Assay for Plasminogen activator inhibitor-1 (PAI1) Biomarker Activity (AID 2283037); settings: primary human bronchial epithelial cells; actives raise or lower the signal
Procedure, shortened: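 In this multiplexed primary-cell system, bronchial epithelial cells receive test chemical and are sampled at 24 h. PAI-1 is read by ELISA, with DMSO serving as negative control for bidirectional fitting.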

[9] = read-out: urokinase plasminogen activator (uPA), PLAU (gene 5328); experiment: BSK_BE3C_uPA: BioMAP Diversity Plus: BE3C Assay for urokinase plasminogen activator (uPA) Biomarker Activity (AID 2283038); settings: primary human bronchial epithelial cells; actives raise or lower the signal
Procedure, shortened: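 Measured by ELISA: uPA from human primary bronchial epithelial cells 24 h after chemical treatment. Values derive from bidirectional curve fitting with DMSO serving as negative control. Total protein by SRB staining in parallel wells flagged overt cytotoxicity.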

[10] = read-out: Urokinase-type plasminogen activator receptor (uPAR), PLAUR (gene 5329); experiment: BSK_BE3C_uPAR: BioMAP Diversity Plus: BE3C Assay for Urokinase-type plasminogen activator receptor (uPAR) Biomarker Activity (AID 2283039); settings: primary human bronchial epithelial cells; actives raise or lower the signal
Procedure, shortened: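 Chemically treated human bronchial epithelial cells (lung primary) are assayed for uPAR by ELISA after 24 h, with data fitted in both directions using DMSO as negative control.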

Measured: AC50

Cc1cc(O)ccc1Cl
inactive: all assays above

CC1=C2C[C@H]3[C@@H](CC=C4C[C@@H](O)CC[C@@]43C)[C@@H]2CC[C@]12O[C@@H]1C[C@H](C)CN[C@H]1[C@H]2C
not listed: [7]
inactive: all other assays above

Cc1ccccc1[N+](=O)[O-]
not listed: [7]
inactive: all other assays above

CC#Cc1cc(C)nc(Nc2ccccc2)n1
active: [4] 18.1 µM
not listed: [7]
inactive: all other assays above

N#Cc1ccc(N(CC(N)=O)CC(F)(F)F)cc1C(F)(F)F
inactive: all assays above

O=C(N[C@H]1CN2CCC1CC2)c1cc2ccoc2cn1
not listed: [9]
inactive: all other assays above

CCSC(=O)N(CC)C1CCCCC1
not listed: [9]
inactive: all other assays above

Clc1ccc(Cl)cc1
not listed: [9]
inactive: all other assays above

CCC(C)(CC)c1cc(NC(=O)c2c(OC)cccc2OC)on1
not listed: [7]
inactive: all other assays above

Cc1ccc(O)c(C)c1
active: [4] 5.94 µM
not listed: [7]
inactive: all other assays above

O=S(=O)(O)C(F)(F)C(F)(F)C(F)(F)C(F)(F)F
inactive: all assays above

Nn1cnnc1
not listed: [9]
inactive: all other assays above

CC(C)C(=O)OCC(C)(C)C(OC(=O)C(C)C)C(C)C (stereo unspecified)
not listed: [9]
inactive: all other assays above

C1CC2OC2CC1C1CO1 (stereo unspecified)
not listed: [9]
inactive: all other assays above

CCCCCCOC(=O)c1ccccc1C(=O)OCCCCCC
inactive: all assays above

O=C(O)C(F)(F)C(F)(F)C(F)(F)C(F)(F)C(F)(F)C(F)(F)C(F)(F)C(F)(F)F
inactive: [1] | [2] | [4]
active: [3] 29.7 µM and 44.1 µM and 45.2 µM | [4] 41.7 µM | [5] 27.7 µM and 45.9 µM and 43.7 µM | [6] 32.7 µM and 50.1 µM and 52.7 µM | [7] 26.2 µM | [8] 32.3 µM and 23.3 µM and 40.2 µM | [9] 37.2 µM and 49.1 µM and 30 µM | [10] 35.1 µM and 47.8 µM and 48.6 µM

c1cc2ccc3cccc4ccc(c1)c2c34
active: [4] 15.5 µM
inactive: all other assays above

ClC1=C(Cl)[C@]2(Cl)[C@@H]3[C@H]4C[C@H]([C@@H]5O[C@H]45)[C@@H]3[C@@]1(Cl)C2(Cl)Cl
not listed: [9]
inactive: all other assays above

Cc1ccccc1O
inactive: all assays above

CCC(C)c1cc([N+](=O)[O-])cc([N+](=O)[O-])c1O (stereo unspecified)
inactive: [6] | [10]
active: [1] 11.5 µM | [2] 8.81 µM | [3] 20 µM | [4] 9.62 µM | [5] 1.87 µM | [7] 0.911 µM | [8] 1.39 µM

CN(C)c1nc(=O)n(C2CCCCC2)c(=O)n1C
not listed: [7]
inactive: all other assays above

Cc1cc2c3c(c1)C(c1ccccc1)=N[C@@H](NC(=O)c1ccncc1)C(=O)N3CC2
not listed: [9]
inactive: all other assays above

Oc1c(Cl)c(Cl)c(Cl)c(Cl)c1Cl
active: [1] 5.58 µM and 9.79 µM | [2] 11.6 µM | [3] 8.2 µM and 20.6 µM | [4] 10.2 µM and 21.5 µM | [5] 5.02 µM and 5.67 µM | [6] 11.8 µM and 30.3 µM | [8] 1.18 µM and 10.5 µM | [9] 4.12 µM and 14.7 µM | [10] 7.14 µM and 24.6 µM
inactive: [2]

Cc1cccc(C)c1N
not listed: [9]
inactive: all other assays above

ClC1=C(Cl)[C@]2(Cl)[C@@H]3[C@@H](Cl)[C@H]4O[C@H]4[C@@H]3C1(Cl)C2(Cl)Cl
not listed: [9]
inactive: all other assays above

O=C(O)C(F)(F)C(F)(F)C(F)(F)C(F)(F)C(F)(F)C(F)(F)C(F)(F)C(F)(F)C(F)(F)F
active: [1] 47 µM and 55 µM | [2] 43.2 µM and 55.4 µM | [3] 11.1 µM and 9.13 µM and 11.4 µM | [4] 33.8 µM and 46.9 µM and 46 µM | [5] 9.39 µM and 8.59 µM and 8.35 µM | [6] 28.6 µM and 26.9 µM and 12.7 µM | [8] 14.2 µM and 14.4 µM and 12.8 µM | [10] 30.8 µM and 16.4 µM and 14.7 µM
inactive: [1] | [2]

Oc1ccc(C(c2ccc(O)cc2)(C(F)(F)F)C(F)(F)F)cc1
active: [1] 32.5 µM | [3] 20.1 µM | [4] 29.3 µM | [5] 24.1 µM | [6] 37.3 µM | [7] 28.5 µM | [8] 21.4 µM | [9] 38.2 µM | [10] 38.1 µM
inactive: [2]

O=C(NC(=O)c1cc(F)c(F)cc1Cl)Nc1cc(F)ccc1N1CCC(C(=O)O)CC1
not listed: [9]
inactive: all other assays above

ClC1=C(Cl)[C@]2(Cl)[C@@H]3[C@@H]4C[C@@H]([C@H]5O[C@@H]45)[C@@H]3[C@@]1(Cl)C2(Cl)Cl
not listed: [9]
inactive: all other assays above

CN(C)CCO
not listed: [7]
inactive: all other assays above

O=C(NC(=O)c1c(F)cccc1F)Nc1cc(Cl)c(OC(F)(F)C(F)F)c(Cl)c1
not listed: [9]
inactive: all other assays above

NS(=O)(=O)C(F)(F)C(F)(F)C(F)(F)C(F)(F)C(F)(F)C(F)(F)C(F)(F)C(F)(F)F
active: [1] 29.3 µM and 43.7 µM and 45.6 µM | [2] 28.5 µM and 30 µM | [3] 5.61 µM and 37.8 µM and 37.6 µM | [4] 32.1 µM and 50.1 µM and 46 µM | [5] 10.2 µM and 27 µM and 23.1 µM | [6] 58.2 µM and 54.8 µM | [8] 10.4 µM and 17.1 µM and 15.5 µM | [10] 51.1 µM and 54.9 µM
inactive: [2] | [6] | [10]
